# Experimental data: PubChem BioAssay (NCATS)
# Inconclusive results are not listed. Active and inactive are the calls of the source. Calls follow the shape of the dose curve; as a rule, active = well fitted curve in the direction sought with a large enough effect; inconclusive = small, poorly fitted or top-dose-only effect, or another doubt; inactive = no such curve, though single readings can be large; an effect the other way counts as inactive or inconclusive.
# Key:
# [1] = qHTS of pediatric cancer cell lines to identify multiple opportunities for drug repurposing: Confirmatory screen for TC32 cells (AID 1347118);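 also: cells exposed to compound for 48 h before the read; nearly all actives have a fitted effect of over 65% in size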; also: potency is read from the fitted curve at half-maximal effect
# In short: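 qHTS, TC32, 48 h drug treatment, CellTiter-Glo luminescence as a proxy for metabolically active cells; primary top concentration 46 µM (MIPE 11-pt, NPC 8-pt); confirmatory 11-pt.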
# [2] = qHTS of pediatric cancer cell lines to identify multiple opportunities for drug repurposing: Confirmatory screen for MG 63 (6-TG R) cells (AID 1347119); also: nearly all actives have a fitted effect of over 55% in size; also: potency is read from the fitted curve at half-maximal effect
# In short: (§1)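 Cells (500-1,000/well) rested 5 h, then received compounds for 48 h; metabolically active cells were measured by CellTiter-Glo luminescence. Final concentrations spanned up to 46 µM (MIPE, 11-point) or 0.59 nM-46 µM (NPC, 8-point) in primary screens, 11-point in follow-ups.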
# [3] = qHTS of pediatric cancer cell lines to identify multiple opportunities for drug repurposing: Confirmatory screen for Rh41 cells (AID 1347123);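 also: 48 h compound exposure; nearly all actives have a fitted effect of over 60% in size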; also: potency is read from the fitted curve at half-maximal effect
# In short: as §1
# [4] = qHTS of pediatric cancer cell lines to identify multiple opportunities for drug repurposing: Confirmatory screen for RD cells (AID 1347124);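 also: cells exposed to compound for 48 h before viability readout; nearly all actives have a fitted effect of over 65% in size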; also: potency is read from the fitted curve at half-maximal effect
# In short: as §1
# [5] = qHTS of pediatric cancer cell lines to identify multiple opportunities for drug repurposing: Confirmatory screen for Rh18 cells (AID 1347125); also: nearly all actives have a fitted effect of over 55% in size; also: potency is read from the fitted curve at half-maximal effect
# In short: as §1
# [6] = qHTS of pediatric cancer cell lines to identify multiple opportunities for drug repurposing: Confirmatory screen for Rh30 cells (AID 1347126); also: nearly all actives have a fitted effect of over 55% in size; also: potency is read from the fitted curve at half-maximal effect
# In short: as §1
# [7] = qHTS of pediatric cancer cell lines to identify multiple opportunities for drug repurposing: Confirmatory screen for OHS-50 cells (AID 1347128);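 also: compound exposure lasted 48 h at 37 degrees C; nearly all actives have a fitted effect of over 55% in size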; also: potency is read from the fitted curve at half-maximal effect
# In short: as §1
# [8] = qHTS of pediatric cancer cell lines to identify multiple opportunities for drug repurposing: Confirmatory screen for SK-N-SH cells (AID 1347129);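 also: cells exposed to compound for 48 h before viability read; nearly all actives have a fitted effect of over 60% in size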; also: potency is read from the fitted curve at half-maximal effect
# In short: as §1
# [9] = tested on: Zika virus NS2B-NS3 protease; assay: Primary screen GU AMC qHTS for Zika virus inhibitors (AID 1347154); also: nearly all actives have a fitted effect of over 70% in size; also: potency is read from the fitted curve at half-maximal effect
# In short: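 Fluorogenic AMC-substrate cleavage by noncovalent NS2B-NS3 protease complex (25 nM, pH 8.0 Tris buffer with Tween 20) followed for 15 minutes at room temperature (~20% conversion). Percent inhibition from ex340/em450 signal change, fitted by 4-parameter Hill equation.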
# [10] = molecular target: N-terminal Xaa-Pro-Lys N-methyltransferase 1 (Homo sapiens) (UniProt Q9BV86); assay: qHTS Assay for Inhibitors of N-terminal methyltransferase 1 (NTMT1): LOPAC validation of the NTMT1 SAHH-coupled ThioGlo3 Assay (AID 1347143);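 also: SAH from peptide methylation measured as thiol fluorescence via SAHH coupling and ThioGlo3; nearly all actives have a fitted effect of over 70% in size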
# Chain of N-terminal Xaa-Pro-Lys N-methyltransferase 1 (Homo sapiens) (Q9BV86 whole entry, looked up): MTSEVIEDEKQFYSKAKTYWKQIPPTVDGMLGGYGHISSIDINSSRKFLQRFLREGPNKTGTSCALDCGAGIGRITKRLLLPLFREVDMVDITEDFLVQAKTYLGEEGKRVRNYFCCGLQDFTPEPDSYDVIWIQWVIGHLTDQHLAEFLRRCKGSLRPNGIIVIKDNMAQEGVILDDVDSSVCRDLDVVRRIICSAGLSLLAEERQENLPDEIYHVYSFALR
# In short: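 Inhibition of NTMT1 methylation of peptide SPKRIA is followed by converting SAH with SAHH and labelling the released thiol with ThioGlo3. Plates are read at 340/450nm before and 30 min after reagent addition, both at room temperature.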
# [11] = tested on: Zika virus NS2B-NS3 protease (unlinked); assay: Optimization of GU AMC qHTS for Zika virus inhibitors: Unlinked NS2B-NS3 protease assay (AID 1347151); also: nearly all actives have a fitted effect of over 80% in size; also: potency is read from the fitted curve at half-maximal effect
# In short: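 Noncovalent NS2B hydrophilic domain–NS3 protease complex (25 nM final) in 10 mM Tris-HCl pH 8.0, 0.01% Tween 20; AMC substrate, room temperature 15 min (~20% conversion); fluorescence change normalized, 4-parameter Hill fit.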
# [12] = qHTS of pediatric cancer cell lines to identify multiple opportunities for drug repurposing: Confirmatory screen for BT-37 cells (AID 1347117); also: potency is read from the fitted curve at half-maximal effect
# In short: as §1
# [13] = qHTS of pediatric cancer cell lines to identify multiple opportunities for drug repurposing: Confirmatory screen for U-2 OS cells (AID 1347122); also: nearly all actives have a fitted effect of over 65% in size; also: potency is read from the fitted curve at half-maximal effect
# In short: as §1
# [14] = qHTS of pediatric cancer cell lines to identify multiple opportunities for drug repurposing: Confirmatory screen for Saos-2 cells (AID 1347127); also: nearly all actives have a fitted effect of over 60% in size; also: potency is read from the fitted curve at half-maximal effect
# In short: as §1
# Furin (Homo sapiens) = Furin (Homo sapiens) (UniProt P09958); assay: Furin counterscreen qHTS for Zika virus inhibitors (AID 1347149);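 also: purified recombinant full-length human furin enzyme at 5 nM; fluorescence gain from furin cutting a BOC-RVRR-AMC peptide substrate over 15 min; top concentration of the series differs between compounds; nearly all actives have a fitted effect of over 70% in size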
# Chain of Furin (Homo sapiens) (P09958 whole entry, looked up): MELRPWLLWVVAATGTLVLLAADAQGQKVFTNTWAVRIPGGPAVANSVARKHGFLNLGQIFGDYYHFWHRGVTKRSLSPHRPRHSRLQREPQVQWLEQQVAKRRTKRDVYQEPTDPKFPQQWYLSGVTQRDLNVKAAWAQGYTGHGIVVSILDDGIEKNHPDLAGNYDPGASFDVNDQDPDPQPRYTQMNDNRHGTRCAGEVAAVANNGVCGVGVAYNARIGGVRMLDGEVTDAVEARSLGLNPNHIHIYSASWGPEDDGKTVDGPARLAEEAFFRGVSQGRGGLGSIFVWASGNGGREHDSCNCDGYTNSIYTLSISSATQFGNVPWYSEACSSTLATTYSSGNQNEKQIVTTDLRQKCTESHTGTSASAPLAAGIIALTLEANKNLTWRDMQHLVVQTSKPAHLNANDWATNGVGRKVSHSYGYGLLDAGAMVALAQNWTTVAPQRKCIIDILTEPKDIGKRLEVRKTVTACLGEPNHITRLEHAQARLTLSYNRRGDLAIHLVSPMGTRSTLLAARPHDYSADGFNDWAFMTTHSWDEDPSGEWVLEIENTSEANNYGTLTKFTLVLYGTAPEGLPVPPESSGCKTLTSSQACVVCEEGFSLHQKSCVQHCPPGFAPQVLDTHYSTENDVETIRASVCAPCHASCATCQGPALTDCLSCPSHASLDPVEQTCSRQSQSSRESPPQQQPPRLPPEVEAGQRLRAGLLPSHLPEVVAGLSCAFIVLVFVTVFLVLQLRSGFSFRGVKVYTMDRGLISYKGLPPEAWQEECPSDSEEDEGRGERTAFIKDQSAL
# In short: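 Fluorogenic cleavage of BOC-RVRR-AMC (2 microM final, Km ~15 µM) was monitored (ex 340, em 450 nm) at 37C after 15 min RT preincubation of 5 nM furin with compounds in HEPES pH 7.0 buffer with CaCl2 and Triton X-100. Percent inhibition was fitted to a 4-parameter Hill curve.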
# [15] = Confirmatory screen GU Rhodamine qHTS for Zika virus inhibitors qHTS (AID 1347157); also: potency is read from the fitted curve at half-maximal effect; nearly all actives have a fitted effect of over 70% in size
# In short: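 Percent inhibition came from the 15-min rise in Rhodamine110 fluorescence (1.5 microM substrate, ~15% conversion), normalized to no-inhibitor and no-enzyme wells and Hill-fitted. Unlinked protease, 25 nM, pH 8.0 Tris buffer; compounds up to 114 microM, 15-min preincubation.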
# [16] = tested on: Zika virus NS2B-NS3 protease (unlinked complex); assay: Primary screen GU Rhodamine qHTS for Zika virus inhibitors: Unlinked NS2B-NS3 protease assay (AID 1347159); also: potency is read from the fitted curve at half-maximal effect; nearly all actives have a fitted effect of over 60% in size
# In short: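 A qHTS format was used, with compound concentrations ranging up to 114 microM. Each compound was preincubated with 25 nM NS2B-NS3 protease, and the substrate was then added at 1.5 microM. Curves were fitted with a 4-parameter Hill model.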
structure (smiles),measurement,setting,value
Cc1nc(N)nc(N)c1-c1ccc(Cl)c(Cl)c1,Potency,[1],0.147 µM (active)
same,Potency,[2],inactive
same,Potency,[3],inactive
same,Potency,[4],2.61 µM (active)
same,Potency,[5],inactive
same,Potency,[6],inactive
same,Potency,[7],1.31 µM (active)
same,Potency,[8],inactive
same,Potency,[9],inactive
CC(C)N(CCC(=O)c1ccc2ccccc2c1)Cc1ccccc1,Potency,[10],inactive
same,Potency,[11],26.7 µM (active)
same,Potency,[9],inactive
N=C(N)c1ccc(OCCCOc2ccc(C(=N)N)cc2)cc1,Potency,[12],inactive
same,Potency,[1],23.3 µM (active)
same,Potency,[13],0.465 µM (active)
same,Potency,[3],inactive
same,Potency,[4],inactive
same,Potency,[5],inactive
same,Potency,[6],inactive
same,Potency,[14],inactive
same,Potency,[7],inactive
same,Potency,[8],inactive
same,Potency,[9],inactive
Nc1c2ccccc2nc2ccccc12,Potency,[12],2.93 µM (active)
same,Potency,[1],2.93 µM (active)
same,Potency,[13],14.7 µM (active)
same,Potency,[3],16.5 µM (active)
same,Potency,[4],3.29 µM (active)
same,Potency,[5],4.65 µM (active)
same,Potency,[6],7.37 µM (active)
same,Potency,[7],3.69 µM (active)
same,Potency,[8],8.33 µM (active)
same,Potency,[9],35.5 µM (active)
C[N+](C)(C)CCO,Potency,[10],inactive
same,Potency,[11],inactive
CCC1(c2cnc[nH]2)Cc2ccccc2C1,Potency,[12],10.4 µM (active)
same,Potency,[1],4.14 µM (active)
same,Potency,[2],14.7 µM (active)
same,Potency,[3],16.5 µM (active)
same,Potency,[5],16.5 µM (active)
same,Potency,[6],10.4 µM (active)
same,Potency,[14],9.27 µM (active)
same,Potency,[7],inactive
same,Potency,[8],inactive
same,Potency,[9],inactive
Nc1ccc2cc3ccc(N)cc3nc2c1,Potency,[12],11.7 µM (active)
same,Potency,[1],9.27 µM (active)
same,Potency,[2],23.3 µM (active)
same,Potency,[13],9.27 µM (active)
same,Potency,[3],5.85 µM (active)
same,Potency,[4],5.22 µM (active)
same,Potency,[6],7.37 µM (active)
same,Potency,[7],20.8 µM (active)
same,Potency,[8],5.26 µM (active)
COc1c(C)c2c(c(O)c1C/C=C(\C)CCC(=O)OCCN1CCOCC1)C(=O)OC2,Potency,[12],1.31 µM (active)
same,Potency,[1],1.47 µM (active)
same,Potency,[2],inactive
same,Potency,[13],0.185 µM (active)
same,Potency,[3],2.33 µM (active)
same,Potency,[14],inactive
same,Potency,[11],21.5 µM (active)
O=c1[nH]sc2cc(Cl)ccc12,Potency,[1],20.8 µM (active)
same,Potency,[2],20.8 µM (active)
same,Potency,[3],1.85 µM (active)
same,Potency,[6],6.57 µM (active)
same,Potency,[8],inactive
same,Potency,[9],inactive
CCC1=C[C@@H]2CN(C1)Cc1c([nH]c3ccccc13)[C@@](C(=O)OC)(c1cc3c(cc1OC)N(C)[C@H]1[C@@](O)(C(=O)OC)[C@H](OC(C)=O)[C@]4(CC)C=CCN5CC[C@]31[C@@H]54)C2,Potency,[12],0.0261 µM (active)
same,Potency,[1],0.0165 µM (active)
same,Potency,[2],0.0233 µM (active)
same,Potency,[13],0.185 µM (active)
same,Potency,[4],0.0293 µM (active)
same,Potency,[5],inactive
same,Potency,[14],0.0185 µM (active)
same,Potency,[9],inactive
CCCCC(=O)OCC(=O)[C@H]1[C@H](C)C[C@H]2[C@@H]3C[C@H](F)C4=CC(=O)C=C[C@]4(C)[C@@]3(F)[C@@H](O)C[C@@]21C,Potency,[12],20.8 µM (active)
same,Potency,[1],16.5 µM (active)
same,Potency,[2],18.5 µM (active)
same,Potency,[3],29.3 µM (active)
same,Potency,[5],20.8 µM (active)
same,Potency,[6],14.7 µM (active)
same,Potency,[7],20.8 µM (active)
same,Potency,[8],inactive
same,Potency,[9],inactive
O=C1NC(=O)/C(=C/c2ccc3c(c2)OC(F)(F)O3)S1,Potency,[10],inactive
same,Potency,Furin (Homo sapiens),inactive
same,Potency,[15],12.4 µM (active)
same,Potency,[16],12.6 µM (active)
CCN(CC)CC(=O)OCC(=O)[C@@]1(O)CC[C@H]2[C@@H]3CCC4=CC(=O)CC[C@]4(C)[C@H]3[C@@H](O)C[C@@]21C,Potency,[12],inactive
same,Potency,[1],11.7 µM (active)
same,Potency,[13],inactive
same,Potency,[3],inactive
same,Potency,[5],inactive
same,Potency,[14],inactive
same,Potency,[7],inactive
same,Potency,[8],inactive
same,Potency,[9],inactive
NC(N)=NCCCCN=C(N)N,Potency,[10],inactive
same,Potency,[11],inactive
same,Potency,[9],inactive
C[C@H]1C[C@H]2[C@@H]3CCC4=CC(=O)C=C[C@]4(C)[C@H]3C(=O)C[C@]2(C)[C@@]1(O)C(=O)CO,Potency,[12],2.93 µM (active)
same,Potency,[2],4.65 µM (active)
same,Potency,[4],2.93 µM (active)
same,Potency,[5],3.29 µM (active)
same,Potency,[14],3.69 µM (active)
same,Potency,[8],inactive
same,Potency,[9],inactive
COc1cc(/C=C/C(N)=O)cc(OC)c1OC,Potency,[1],inactive
same,Potency,[13],inactive
same,Potency,[3],inactive
same,Potency,[5],inactive
same,Potency,[7],inactive
same,Potency,[8],inactive
same,Potency,[9],inactive
O=[N+]([O-])c1ccc(O)c2ncccc12,Potency,[12],7.37 µM (active)
same,Potency,[1],5.85 µM (active)
same,Potency,[13],inactive
same,Potency,[5],10.4 µM (active)
same,Potency,[8],9.35 µM (active)
same,Potency,[9],inactive
CC(=O)OCC(=O)[C@@]1(O)CCC2C3CCC4=CC(=O)CC[C@]4(C)C3[C@@H](O)C[C@@]21C (some centres undefined),Potency,[1],26.1 µM (active)
same,Potency,[2],inactive
same,Potency,[3],11.7 µM (active)
same,Potency,[5],inactive
same,Potency,[7],inactive
same,Potency,[8],inactive
same,Potency,[9],inactive
C[C@H]1C[C@@H]2[C@H]([C@@H](O)C[C@@]3(C)[C@H]2CC[C@]3(O)C(=O)CO)[C@@]2(C)C=CC(=O)C=C12,Potency,[13],inactive
same,Potency,[3],inactive
same,Potency,[5],inactive
same,Potency,[7],inactive
same,Potency,[8],inactive
same,Potency,[9],inactive
CO[C@@H]1[C@@H](OC)[C@H](C)[C@@](O)(CC(=O)O)O[C@H]1[C@H](C)[C@H]1O[C@@]2(CC[C@@](C)([C@H]3CC[C@@](C)([C@@H]4O[C@@H]([C@H]5O[C@](C)(O)[C@H](C)C[C@@H]5C)C[C@@H]4OC4C[C@H](OC)[C@@H](OC)[C@H](C)O4)O3)O2)C[C@H](O)[C@H]1C (some centres undefined),Potency,[12],0.522 µM (active)
same,Potency,[1],2.08 µM (active)
same,Potency,[2],0.522 µM (active)
same,Potency,[13],0.329 µM (active)
same,Potency,[3],0.465 µM (active)
same,Potency,[5],6.57 µM (active)
same,Potency,[6],7.37 µM (active)
same,Potency,[14],1.17 µM (active)
same,Potency,[7],0.657 µM (active)
same,Potency,[8],1.48 µM (active)
same,Potency,[9],inactive
